This excerpt belongs to a sample that is enriched for hits.
Dicer inh = blocks human Dicer maturation of pre-miR-21; 47,000 compounds, 6% hits; AID 1347074; z-score at 25 µM; cat-ELCCA pre-miR-21 Dicer processing, chemiluminescence; stronger effect = higher value; Q9UPY3; in the data active = z-score above about 3, passing the limit was not always enough;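 also: higher signal means more uncleaved substrate so more Dicer inhibition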
Each line names hits and unclear results; the compound was inactive in the other large screens.

CN1CCc2cc(O)cc3c2[C@H]1Cc1ccc(O)c(O)c1-3	none
COc1ccccc1CCNCc1ccc2c(c1)OCO2	Dicer inh 3.3
O=S(=O)(c1ccc(Cl)cc1Cl)N1CCCC1c1cccnc1 (stereo unspecified)	none
O=c1c2ccccc2nc(/C=C/c2ccc([N+](=O)[O-])o2)n1-c1ccccc1Cl	none
Clc1ccccc1CC1=NCCN1	none
O=[N+]([O-])/C=C/c1ccc(C(F)(F)F)cc1Cl	none
CN(C)C(=O)Oc1ccc(Br)cc1C(=O)Nc1ccc(F)cc1	Dicer inh 4.4
C#CCSc1nc2ccccc2c(=O)n1-c1ccccc1OC	none
COc1ccc2c(CCN)c[nH]c2c1	none
OC(CN1CC=C(c2ccccc2)CC1)C(F)(F)F (stereo unspecified)	none
Cc1ccccc1NC1=NCC(C)(C)S1	none
CC12CN3CC(C)(CN(C1)C3c1cccnc1)C2=O (stereo unspecified)	none
O=c1c2cc(Br)cc(Br)c2[nH]c(=S)n1-c1ccc2c(c1)OCCO2	none
C=C1CC2(C)C(=CC1=O)CCC1C2CCC2(C)C1CC[C@]2(C)OC(C)=O (stereo partly specified)	none
NCCc1ccc(O)cc1	none
Clc1ccc(C2NN=C3C4CCN(CC4)C32)cc1Cl (stereo unspecified)	none
CC(C)CC(=O)NC1CCSC1=O (stereo unspecified)	none
Cc1ccc(-n2c(C)nc3ccccc3c2=O)cc1	none
CCOc1ccccc1NC1=NCCS1	none
COc1ccc(O)c(C(C)(C)C)c1	Dicer inh 3.8
Cc1nc(COc2ccc(/C(N)=N/OC(=O)N(C)C)cc2)cs1	none
C=CCC1(CC(C)C)C(=O)NC(=O)NC1=O	none
CNc1ccc(Br)cc1C(=O)c1ccccc1Cl	none
CN(CCC#N)c1ccc(C=C2C(=O)NC(=S)NC2=O)cc1	none
COc1ccc(OC)c(C(O)C(C)N)c1 (stereo unspecified)	none
CCCN1CCc2cc(O)cc3c2[C@H]1Cc1ccc(O)c(O)c1-3	Dicer inh 4.5
CN1C2CCC1CC(=NOC(=O)c1ccco1)C2	none
O=[N+]([O-])/C=C/c1ccc(Cl)cc1Cl	Dicer inh 3.5
ON=C1CC2CCCC(C1)N2Cc1cccs1	none
CCc1c(C(=O)OC)c2cc(O)ccc2n1Cc1ccccc1	none
O=C1C(=Cc2cccc3ccccc23)N2CCC1CC2	none
Oc1ccc(C2(c3ccc(O)cc3)CCCCC2)cc1	Dicer inh 3.1
Cc1cccc(Cl)c1NC1=NCCCS1	none
Cc1ccc(Cn2nc(C(=O)Nc3ccccc3)cc2C)cc1	none
COc1ccc(OC(=O)N(C)C)c(CN(C)C)c1	none
CC(N)[C@H](O)c1ccc(O)c(O)c1 (stereo partly specified)	Dicer inh 4.1
CC1(C)CN=C(Nc2ccccc2)S1	Dicer inh 3
CC12CCC3C(CC4OCC35CCC(O)C[C@]45Br)C1CCC2OC(=O)c1ccccc1 (stereo partly specified)	none
C=C1CC2(C)C(=CC1=O)CCC1C2CCC2(C)C(O)CCC12 (stereo unspecified)	none
CC1(C)CC(CCNCc2ccccc2F)(c2ccccc2)CCO1 (stereo unspecified)	none
CC(C)C1(O)c2ccccc2-c2ncccc21 (stereo unspecified)	none
O=S(=O)(c1ccc(O)cc1)c1ccc(O)cc1	Dicer inh 3.5
CCN1CCN(c2ncnc3nc[nH]c23)CC1	none
CC(=O)OC1CCC2C3CCC4CCC(=O)CC4(C)C3CCC12C (stereo unspecified)	none
CCCCCOc1ccc2c(c1)oc(=O)c1ccccc12	none
Cc1cc(C(C)(C)c2ccc(O)c(C)c2)ccc1O	none
CCCC(C)C1(CC)C(=O)NC(=O)NC1=O (stereo unspecified)	Dicer inh 3.7
CCCn1c(C)c(C(=O)OCC)c2cc(O)ccc21	Dicer inh 6.8
O=C1C(c2ccccc2)C(=O)N(c2ccccc2)C(=O)N1c1ccccc1	none
CC1(C)CN=C(Nc2cccc(C(F)(F)F)c2)S1	none
Fc1cccc(CN2CCN(Cc3ccccc3F)CC2)c1	none
C[C@H](N)[C@H](O)c1ccc(O)c(O)c1	none
Cc1ccc(CNCCc2ccc3c(c2)OCO3)cc1	none
Cc1c(CCN)c2cccc3c2n1CCC3	Dicer inh 3.5
COc1ccc(Oc2c(C)oc3cc(OC(=O)N(C)C)ccc3c2=O)cc1	none
O=C1CN=C(c2ccc(Cl)cc2)c2oc3ccccc3c2N1	none
c1ccc(CNCCc2c[nH]c3ccccc23)cc1	Dicer inh 3.2
O=C1CCCN1C(=O)c1ccc(F)cc1	none
O=C(c1ccco1)c1cn(Cc2ccc(Br)cc2)c2ccccc12	none
CCOC(=O)c1c(C)n(C2CC2)c2ccc(O)cc12	Dicer inh 3.3
CC[C@H](C)[C@H]1O[C@]2(C=C[C@@H]1C)C[C@@H]1C[C@@H](C/C=C(\C)C(O[C@H]3C[C@H](OC)C(O[C@H]4C[C@H](OC)[C@@H](O)[C@H](C)O4)[C@H](C)O3)[C@@H](C)/C=C/C=C3\CO[C@@H]4[C@H](O)C(C)=C[C@@H](C(=O)O1)[C@]34O)O2 (stereo partly specified)	none
Cc1cc(CN(C)C)c(OC(=O)N(C)C)cc1C	none

Assay outcomes deposited in PubChem BioAssay by Center for Chemical Genomics, University of Michigan.
